Results: the supplement of paper PMC6555819

How the values were obtained:
Experiment in all cases: PBM binding z-score (relative to random genomic background probes); higher = stronger binding; sequences stand for … in GC…GCGATTGACAGCGTAGAATGAAGG
[1] = system: FXR:RXRa (NR concentration 270 nM, RXRa partner concentration 90 nM)
Summary of the method: (§1)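 Antibodies against each partner of ligand-free nuclear receptor dimers (one per run) detected binding on custom Agilent 4×180K protein-binding microarrays after 1 h incubation. The double-stranded probes had 34-nt variable regions carrying direct-repeat seeds, single-nucleotide variants, half-site ablations and random human genomic background sequences. Binding z-scores, from regression-normalized fluorescence, use the random background probes as reference.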

[2] = system: LXRa:RXRa (NR concentration 270 nM, RXRa partner concentration 90 nM)
Summary of the method: as §1

[3] = system: LXRa homodimer (NR concentration 270 nM)
Summary of the method: as §1

[4] = system: LXRb:RXRa (NR concentration 270 nM, RXRa partner concentration 90 nM)
Summary of the method: as §1

[5] = system: LXRb homodimer (NR concentration 270 nM)
Summary of the method: as §1

[6] = system: PPARa:RXRa (NR concentration 270 nM, RXRa partner concentration 90 nM)
Summary of the method: as §1

[7] = system: PPARg:RXRa (NR concentration 180 nM, RXRa partner concentration 90 nM)
Summary of the method: as §1

[8] = system: PPARg:RXRa 270nM:90nM, anti-RXR (NR concentration 270 nM, RXRa partner concentration 90 nM)
Summary of the method: as §1

[9] = system: PPARg:RXRa 30nM:10nM, anti-RXR (NR concentration 30 nM, RXRa partner concentration 10 nM)
Summary of the method: as §1

[10] = system: PPARg:RXRa 90nM:30nM, anti-RXR (NR concentration 90 nM, RXRa partner concentration 30 nM)
Summary of the method: as §1

[11] = system: PPARg:RXRa DBDmut IVT, anti-RXR (DBD mutation: RXRa K156A/R161A, NR concentration 270 nM, RXRa partner concentration 90 nM)
Summary of the method: as §1

[12] = system: PPARg:RXRa IVT, anti-PPARg (NR concentration 270 nM, RXRa partner concentration 90 nM)
Summary of the method: as §1

[13] = system: PPARg DBDmut:RXRa IVT, anti-PPARg (DBD mutation: PPARg1 K132A/R137A, NR concentration 270 nM, RXRa partner concentration 90 nM)
Summary of the method: as §1

[14] = system: PPARg DBDmut IVT, anti-PPARg (DBD mutation: PPARg1 K132A/R137A, NR concentration 270 nM)
Summary of the method: as §1

[15] = system: PPARg homodimer (NR concentration 180 nM)
Summary of the method: as §1

[16] = system: PXR:RXRa (NR concentration 270 nM, RXRa partner concentration 90 nM)
Summary of the method: as §1

[17] = system: PXR homodimer (NR concentration 270 nM)
Summary of the method: as §1

[18] = system: RARa:RXR (NR concentration 270 nM, RXRa partner concentration 90 nM)
Summary of the method: as §1

[19] = system: RARa homodimer (NR concentration 270 nM)
Summary of the method: as §1

[20] = system: RARb:RXRa (NR concentration 270 nM, RXRa partner concentration 90 nM)
Summary of the method: as §1

| Sequence | PBM binding z-score [1] | PBM binding z-score [2] | PBM binding z-score [3] | PBM binding z-score [4] | PBM binding z-score [5] | PBM binding z-score [6] | PBM binding z-score [7] | PBM binding z-score [8] | PBM binding z-score [9] | PBM binding z-score [10] | PBM binding z-score [11] | PBM binding z-score [12] | PBM binding z-score [13] | PBM binding z-score [14] | PBM binding z-score [15] | PBM binding z-score [16] | PBM binding z-score [17] | PBM binding z-score [18] | PBM binding z-score [19] | PBM binding z-score [20] |
| --- | --- | --- | --- | --- | --- | --- | --- | --- | --- | --- | --- | --- | --- | --- | --- | --- | --- | --- | --- | --- |
| TAGCCTAGGTCAGATCTGGCCAGTATACGCTATA | 1.53 | 1.13 | -0.379 | 0.773 | 0.0198 | 1.43 | 0.793 | 0.718 | -0.145 | 0.178 | 0.589 | 1.44 | -0.455 | -0.0508 | -0.0754 | 0.447 | -1.1 | 0.766 | -1.06 | 2.98 |
| ACAGACAGGTGATGAAGATAACTCAGGCTATCAT | -0.21 | -0.125 | -0.283 | -0.276 | -0.0745 | -0.164 | 0.734 | -0.057 | 0.429 | 0.0893 | -0.0309 | 0.209 | 0.00107 | 0.948 | 0.0066 | -0.435 | 0.0307 | -0.227 | 0.47 | 0.0491 |
| AGTCAAAGTTCATCTAGGTAGCGTAAGATATGCT | 6.22 | 6.03 | 4.76 | 3.76 | 1.66 | 4.61 | 6.29 | 6.38 | 3.49 | 5.38 | 0.422 | 2.98 | 1.02 | 1.02 | 2.55 | 4.98 | 6.74 | 3.75 | 1.85 | 4.8 |
| CGTCCAAGGTCAGCAGGTCAGTGAGAGCGACGTG | 5.85 | 4.1 | 0.541 | 2.94 | -0.239 | 4.74 | 4.1 | 4.36 | 1.29 | 2.94 | 2.88 | 3.81 | -0.522 | -0.683 | 3.25 | 3.75 | 0.915 | 4.78 | 1.19 | 5.39 |
| TTACCAAGGTGACAGGTCGTTGATGCACGCCTTG | 0.924 | 1.02 | 0.111 | 0.582 | -0.664 | 2.56 | 3.23 | 4.37 | 1.99 | 3.62 | 2.31 | 3.79 | 0.46 | 0.0595 | 1.64 | 0.764 | 0.0726 | 1.14 | -0.207 | 2.05 |
| AGTCCAAGTTCAGGACGAGGTAACGTAAAGCACG | 1.19 | 0.849 | 0.0911 | 0.596 | -0.522 | 1.35 | 0.826 | 0.394 | 0.136 | 0.0902 | -0.641 | 0.15 | -0.559 | -0.0596 | 0.572 | 1.93 | 0.749 | 1.34 | -0.0097 | 2.56 |
